According to PubChem BioAssay AID977606 (Broad Institute, 2014):
Screen size: about 1,500 compounds; about 430 (29%) were called active. The rule behind the calls is not given here. A selection follows. Measured potencies and affinities stand elsewhere.

test: insulin secretion activators without glucose, dose response, counter-screen for glucose-dependent insulin secretion activators, cell-based, INS-1E, Gaussia luciferase, luminescence, cherry-pick (AID 977606); conditions: INS-1E Gaussia luciferase insulin secretion, no glucose, 100% = twice neutral-control luminescence; series mostly up to 35 µM

Row | Structure (SMILES) | outcome
1 | FC(F)(F)c1cc(-c2ccccc2)nc(-n2cc(Cl)cn2)n1 | inactive
2 | Cn1c(=O)c2[nH]c(SCc3ccccn3)nc2n(C)c1=S | inactive
3 | O=C(NCCN1CCN(C(=O)c2ccccc2Cl)CC1)C(=O)NCc1ccccc1 | inactive
4 | CC(=O)Nc1nc(NCc2ccccc2Cl)n(-c2ccccc2)n1 | inactive
5 | CC(C)Nc1nc(Nc2ccc(C(N)=O)cc2)c2sccc2n1 | inactive
6 | CCSc1nnc2ccc(-c3cccs3)nn12 | inactive
7 | O=C(CCS(=O)(=O)c1ccc(Cl)cc1)Nc1ccc(N2CCOCC2)cc1 | inactive
8 | COc1ccc(/C=C/c2nc(C#N)c(NCCN(C)C)o2)cc1OC | inactive
9 | CCCCNC(=O)C1(C)CCN1C(=O)c1cc2ccccc2s1 (centres undefined) | inactive
10 | CCOC(=O)C1(C)CCCCN1C(=O)c1cccc(Cl)c1 (centres undefined) | inactive
11 | CCc1nc(N)nc2c1C(=O)CC(C)(C)C2 | inactive
12 | CNc1ccc(-c2ccccc2OC)cn1 | inactive
13 | COc1ccc(CCN2C(=O)CC(Cc3ccccc3)C2=O)cc1OC (centres undefined) | inactive
14 | CCOC(=O)c1c(S(=O)(=O)NCCc2ccc(OC)c(OC)c2)c(C)n(C)c1C | inactive
15 | COc1ccc(-c2nc3cccc(C)n3c2NCc2ccco2)cc1OC | inactive
16 | COc1ccc(CCNC(=O)CCn2c(=O)c3ccccc3n(CC(=O)NCC3CCCO3)c2=O)cc1OC (centres undefined) | inactive
17 | COc1ccc(-c2noc(CCC(=O)Nc3cccnc3)n2)cc1OC | inactive
18 | Cc1cc(NS(=O)(=O)c2ccc(NC(=O)C(C)Oc3ccccc3Cl)cc2)no1 (centres undefined) | inactive
19 | CC1(C)CC(=O)C(C=NC2CC(C)(C)NC(C)(C)C2)=C(O)C1 | inactive
20 | COCCNc1nc(NC(C)C)nc2ccsc12 | inactive
21 | CCn1nnnc1NCc1ccc(OCc2c(F)cccc2Cl)c(OC)c1 | inactive
22 | COCCN1Cc2cccc(C(=O)NCc3ccccc3OC)c2C1=O | inactive
23 | COc1cc2ccc(C(C)=O)cc2cc1OC | inactive

Row | Structure (SMILES) | outcome
24 | COc1ccc2ccc(=O)oc2c1CC=C(C)C | inactive
25 | Cc1ccc(NC(=O)CN(C(=O)N2CCN(C)CC2)S(=O)(=O)c2ccc(C)cc2)cc1 | inactive
26 | FC(F)(F)c1cc(CCN2CCNC[C@@H]2Cc2ccccc2)cc(C(F)(F)F)c1 | inactive
27 | NC(=O)C1CCN(C(=O)CCNS(=O)(=O)c2ccccc2F)CC1 | inactive
28 | COc1ccccc1C(OC(=O)c1cccs1)C(=O)NCC1CCCO1 (centres undefined) | inactive
29 | CC(=O)Nc1cccc(-n2c(=O)n(Cc3ccccc3)c(=O)c3[nH]cnc32)c1 | inactive
30 | O=C(c1cccs1)N(Cc1cccc(F)c1)C1CCS(=O)(=O)C1 (centres undefined) | inactive
31 | C/C(=N/Oc1nc(C)cc(C)n1)c1ccc(F)cc1 | inactive
32 | C=CCn1c(O)c(N=NC(=O)CNC(=O)c2ccco2)c2ccccc21 | inactive
33 | CC(C)COC(=O)N1C[C@H](O)C[C@H]1C(=O)Nc1ccc(Cl)cc1 | inactive
34 | Cn1cc(C(=O)NCC(=O)Nc2ccccc2Br)cn1 | inactive
35 | COc1ccc(CNC(=O)c2cnn3c(C(F)F)cc(C)nc23)cc1 | inactive
36 | COc1ccccc1-c1cnc2c(Nc3cccc(OC(F)(F)C(F)F)c3)nccn12 | inactive
37 | O=C1CC(NS(=O)(=O)c2cccs2)CN1c1cccc(F)c1 (centres undefined) | inactive
38 | CC1(C)Cc2c(cnn2-c2ccccc2)C(NC(=O)CCN2CCCC2=O)C1 (centres undefined) | inactive
39 | COc1ccc(C2CC(c3ccc(OC)c(OC)c3)=NN2C(=O)c2ccccc2)cc1 (centres undefined) | inactive
40 | COc1ccc(-c2cc(C(F)(F)F)n3nc(C(=O)O)cc3n2)cc1OC | inactive
41 | Cc1ccccc1Cc1c(C)nc2c(C(=O)NCc3ccco3)cnn2c1C | inactive
42 | Cn1nnnc1Sc1ncnc2scc(-c3ccc(F)cc3)c12 | inactive
43 | CCOc1nc(CC(C)C)c2c(c1C#N)CC(C)(C)OC2 | inactive
44 | CCOc1ncccc1C(=O)Nc1ccccc1F | inactive
45 | CCOc1nc(Nc2ccccc2F)nc(OCC)n1 | inactive
46 | COc1ccc(C(=O)Nc2ccccc2C(=O)Nc2ccncc2)cc1 | inactive

Row | Structure (SMILES) | outcome
47 | CC(=O)c1cccc(NC(=O)CCC(=O)Oc2ccc(C)cc2)c1 | inactive
48 | Cc1cccc(C(=O)NC(=S)NNC(=O)COc2c(C)cccc2C)c1 | inactive
49 | COc1ccc(NC(=O)C2(c3ccc(NC(=O)c4ccc(OC)cc4)cc3)CCCC2)cc1 | inactive
50 | CCOc1ncccc1C(=O)Nc1cccc(S(=O)(=O)NC2=NCCC2)c1 | inactive
51 | C/C(Cl)=C\Cn1c(N2CCCC2)nc2c1c(=O)[nH]c(=O)n2C | inactive
52 | CCCCn1c(N2CCCC2)nc2c1c(=O)[nH]c(=O)n2C | inactive
53 | COc1cc2c(cc1OC)-c1cc(N3CCc4ccccc43)nc(=O)n1CC2 | inactive
54 | Cc1nc2c(c(N3CCOCC3)n1)OCC(=O)N2 | inactive
55 | COc1ccc(OCCCCN(C)Cc2ccccc2)cc1 | inactive
56 | CCC(C)c1ccccc1OCCn1ccnc1 (centres undefined) | inactive
57 | Cc1noc(C)c1S(=O)(=O)NC(=O)C1(C)CCN1C(=O)C1(c2ccc(Cl)cc2)CCC1 (centres undefined) | inactive
58 | CC1(C(=O)NS(=O)(=O)c2ccc(C#N)cc2)CCN1C(=O)C1(c2ccccc2)CCCC1 (centres undefined) | inactive
59 | CC1(C(=O)NS(=O)(=O)c2ccc(Cl)s2)CCN1C(=O)C1(c2ccc(Cl)cc2)CCC1 (centres undefined) | inactive
60 | CC1(C(=O)N2CCCCC2)CCN1C(=O)C1(c2ccccc2)CC1 (centres undefined) | inactive
61 | COC(=O)COc1ccc(C)cc1-n1nc2ccccc2n1 | inactive
62 | O=c1[nH]c(CN2CCN(c3ccc(O)cc3)CC2)nc2scc(-c3ccc(Cl)cc3)c12 | inactive
63 | O=C(NCc1ccccc1)c1cccnc1Sc1ccccc1 | inactive
64 | CCC(O)c1nc2ccccc2n1CCc1ccccc1 (centres undefined) | inactive
65 | CC1(C)Cc2c(c(-c3ccco3)nc3n[nH]c(N)c23)CO1 | inactive
66 | COc1ccc(CCNC(=O)CN2c3cccc4cccc(c34)S2(=O)=O)cc1OC | inactive
67 | Fc1cccc(-c2nnn3c2nc(Cl)c2ccccc23)c1 | inactive
68 | CC(=O)c1c(C)oc2ccc(NS(=O)(=O)c3ccc(F)cc3C)cc12 | inactive
69 | CCOC(=O)Cc1nn(Cc2ccccc2)c(=O)c2ccccc12 | inactive

Row | Structure (SMILES) | outcome
70 | O=S(=O)(Nc1ccc(-c2ccc3nncn3n2)cc1)c1ccccc1Cl | inactive
71 | N#Cc1c(-c2ccncc2)cc(-c2ccc(F)cc2)nc1N | inactive
72 | Cc1nc(N)c(C#N)c(-c2cccnc2)c1C | inactive
73 | COc1ccc(Cn2c(=O)c3[nH]cnc3n(-c3ccccc3C)c2=O)cc1 | inactive
74 | CC(=O)c1ccc2c(c1)N(Cc1ccccc1)C(=O)C(C)S2 (centres undefined) | inactive
75 | Cc1ccc(OCC(=O)NNC(=O)CCC(=O)Nc2ccc(C)cc2C)cc1 | inactive
76 | Cc1ccccc1NC(=O)c1ccc(OCc2c(C)noc2C)cc1 | inactive
77 | COc1ccc(CO/N=C/c2c(C)[nH]c(=O)[nH]c2=O)cc1 | inactive
78 | CCc1nc2c(nnn2Cc2ccc(F)cc2)c(=O)[nH]1 | inactive
79 | S=c1[nH]nc(-c2ccccc2)n1/N=C/c1c[nH]c2ccccc12 | inactive
80 | Cc1ccccc1-c1n[nH]c(=S)n1/N=C/c1c(C)nn(-c2ccccc2)c1C | inactive
81 | CCOC(=O)c1oc2cc(O)cc(C)c2c1C | inactive
82 | C=CCNc1sc(C(=O)C2CC2)c(N)c1C#N | inactive
83 | Cc1cccc(N2CCN(C(=O)c3cccn4c(=O)c5c(C)c(C)sc5nc34)CC2)c1C | inactive
84 | Cc1ccc(F)cc1NC(=O)c1sc2ncn(CC(=O)N3CCN(c4ccccn4)CC3)c(=O)c2c1C | inactive
85 | O=C(CCc1ccccc1)NNC(=O)COc1ccccc1Cl | inactive
86 | COc1ccc(/C=N/Nc2ncnc3c2[nH]c2ccccc23)c(OC)c1OC | inactive
87 | Cn1c(N)c(C(c2ccccc2)c2c(N)n(C)c(=O)n(C)c2=O)c(=O)n(C)c1=O | inactive
88 | O=c1cc(Cl)[nH]c(=O)n1Cc1ccccc1 | inactive
89 | O=c1cc(-c2ccncc2)oc2c1ccc1ccccc12 | inactive
90 | CC(C)Cn1c(Cc2ccccc2)n[nH]c1=S | inactive
91 | COc1ccc(S(=O)(=O)N(C)CC(=O)Nc2ccc3c(c2)OCCO3)cc1OC | inactive
92 | O=C(O)Cc1ccc(NS(=O)(=O)c2ccc3c(c2)OCCO3)cc1 | inactive

Row | Structure (SMILES) | outcome
93 | O=C(NCc1ccccc1)C(c1ccncc1)n1c(=O)c(-c2ccccc2)nc2ccccc21 (centres undefined) | inactive
94 | O=C(COc1ccccc1)Nc1ccccc1C(=O)NC1CC1 | inactive
95 | CN1CCC(N(C)S(=O)(=O)c2ccc(NC(=O)COc3cccc(Cl)c3)cc2)CC1 | inactive
96 | N#CC1=C(N)Oc2n[nH]c(-c3ccc(F)cc3)c2C1c1cccnc1 (centres undefined) | inactive
97 | COc1ccc(CCNS(=O)(=O)c2cn(C)cn2)cc1OC | inactive
98 | NC1=NC[C@H](Cc2ccccc2)N1CCCCC1CCCCC1 | inactive
99 | CN=C1c2ccccc2CN1c1cccc(C(=O)OC)c1 | inactive
100 | CSc1ccc(/C=N/N(C)S(=O)(=O)c2ccc(C)cc2)cc1 | inactive
101 | Cc1ccc(S(=O)(=O)/N=C2\CN(C)C(=O)N2C)cc1 | inactive
102 | Cc1cc(Br)ccc1NC(=O)CN(C)C(=O)C1CSC2(C)CCC(=O)N12 (centres undefined) | inactive
103 | Cc1ccc(NC2c3ncccc3C(=O)N2C2CCCCC2)cc1 (centres undefined) | inactive
104 | CCSc1nnc(-c2cccnc2)n1-c1ccc(C)c(Cl)c1 | inactive
105 | Cc1ccc(-c2cc(C(=O)Nc3nn[nH]n3)c3ccccc3n2)c(C)c1 | inactive
106 | COc1ccc(CCNC(=O)CCc2nc3ccccc3[nH]2)cc1OC | inactive
107 | Cc1ccc(-c2nnc3sc(-c4ccncc4)nn23)cc1 | inactive
108 | O=c1c2[nH]cnc2n(-c2ccc(F)cc2)c(=O)n1Cc1ccccc1 | inactive
109 | COc1ccc(S(=O)(=O)NC2CCCCC2)cc1C | inactive
110 | Cc1cc(C(=O)NC(C)CCC(C)C)c2ccccc2n1 (centres undefined) | inactive
111 | O=C(Nc1ccccc1C(=O)N/N=C/c1ccccc1)c1ccco1 | inactive
112 | CONc1nc(NC(C)(C)C)nc(OCC#N)n1 | inactive
113 | COc1ccc2oc(C(=O)Nc3nnc(C)s3)c(C)c2c1 | inactive
114 | COc1ccc(CCN(C)C(=O)c2oc3ccccc3c2C)cc1OC | inactive
